Experimental data: PubChem BioAssay (NCATS)
Records with an inconclusive call do not appear. Active and inactive are the calls of the source. The call rests on the fitted dose curve; in most records, active means well fitted inhibition curve with a large enough effect; inconclusive means small, poorly fitted or top-dose-only effect; inactive means flat fitted curve, though single readings scatter.

Each compound was assayed on GB4 (assay: qHTS profiling for inhibitors of Plasmodium falciparum proliferation (AID 504749; further: nearly all actives have a fitted effect of over 60% in size)). Conditions: P. falciparum in erythrocytes, SYBR Green DNA, 72 h; series mostly up to 28.7 µM.
Outline: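 Parasite proliferation within erythrocytes, 72 h exposure. Endpoint: SYBR Green I fluorescence after overnight lysis at room temperature. Controls: 0.29 uM artemisinin, DMSO.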
Potency means the concentration at half of the fitted maximal effect.

Compound | Potency
O=C(CN1CCN(Cc2ccc3c(c2)OCO3)CC1)N1c2ccccc2Sc2ccccc21 | 12 µM (active)
CC(C)(C)CC(C)(C)c1ccc(O)c(-n2nc3ccccc3n2)c1 | 16.9 µM (active)
CCCCCN=C(N)N/N=C/c1c[nH]c2ccc(OC)cc12 | 5.36 µM (active)
CN(Cc1ccc(C(C)(C)C)cc1)Cc1cccc2ccccc12 | inactive
CN1CCN(c2c(F)cc3c(=O)c(C(=O)O)cn4c3c2SCC4)CC1 | inactive
CN1CCc2cccc3c2[C@H]1Cc1ccc(O)c(O)c1-3 | 7.57 µM (active)
CC(C)(Cc1c[nH]c2ccccc12)NCC(O)COc1ccccc1C#N (stereo unspecified) | 9.53 µM (active)
CNCCCCOc1ccccc1Cc1ccccc1 | 1.69 µM (active)
Clc1cccc(C(c2ccc3nc[nH]c3c2)n2ccnc2)c1 (stereo unspecified) | 12 µM (active)
COc1ccc(C(Cl)=C(c2ccc(OC)cc2)c2ccc(OC)cc2)cc1 | inactive
O=C1C(O)=C(O)C(=O)C(O)=C1O | inactive
Oc1c(Cl)cc(Cl)c(Cl)c1Cc1c(O)c(Cl)cc(Cl)c1Cl | 15.1 µM (active)
OC(C#CCN1CCCC1)(c1ccccc1)c1ccccc1 | 6.75 µM (active)
COc1ccccc1N1CCN(CCCCNC(=O)c2ccc(-c3ccc(C(C)=O)cc3)cc2)CC1 | inactive
CC(C)(C)NC[C@H](O)COc1nsnc1N1CCOCC1 | 7.57 µM (active)
CN(C)CCN1C(=O)c2ccccc2N(C)c2ccccc21 | 9.53 µM (active)
